Experimental data published in ChEMBL document CHEMBL3988442, “University of Dundee, Small-Polar-MMV Screening Library” (2021).
Among all 48,000 compounds or so, about 13,000 (27%) showed an effect of 50% or more. The list shows a part of the results.

system: Wolbachia pipientis; assay: Anti-Wolbachia Cell-Based Screen; format: functional; design: scale not given: in the data most compounds retested in dose-response had high values; conditions: 5 µM

SMILES	Percent Effect [%]
CCc1ccccc1OCCN(C)C(=O)CCN1CCCO1	2.484
COCCN1CCO[C@@H]2CN(C(=O)NCc3cccnc3)CC[C@@H]2C1.O=C(O)C(F)(F)F.O=C(O)C(F)(F)F	-7.719
CC(C)N(C)CC(=O)N1CCCC(c2ccc(C(=O)O)cc2)C1 (stereo not given)	-10.1
CS(=O)(=O)N1CCCC12CCCN(C(=O)c1ccc3c(c1)OCO3)C2 (stereo not given)	-9.352
c1coc(-c2nc3c(c(N4CCCN5CCC[C@H]5C4)n2)CCNCC3)c1	-2.635
CS(=O)(=O)N1CCOC2(CCN(c3nccs3)CC2)c2ccccc21	-2.369
N#Cc1ccc(OC2CCN(C(=O)c3cncc(Br)c3)CC2)nc1	3.966
CC(C)(C)OC(=O)N1CC(=O)N(Cc2ccco2)CC(O)C1 (stereo not given)	112.7
CCc1nc(C)c(C(=O)N2C[C@H]3CC[C@@H]2CN(S(=O)(=O)N(C)C)C3)s1	8.94
CCN1CC2(CCNCC2)COc2ccccc2S1(=O)=O.O=C(O)C(F)(F)F	12.77
CCC(C)Oc1ccc(CNCCNS(C)(=O)=O)cc1Cl (stereo not given)	97.61
COCC(=O)N(CCC(=O)OC)CC1CCCO1 (stereo not given)	-0.04842
Cc1ccc(C(O)CNCCn2cccn2)cc1C (stereo not given)	-13.13
CN(C)C(=O)CO[C@H]1CN(Cc2nccs2)[C@@H]2COC[C@H]12.O=C(O)C(F)(F)F	104.4
Cc1nc(CN2CCCC(CCc3cccc(C(F)(F)F)c3)C2)co1 (stereo not given)	-5.657
c1ccc2nc(N3CCCC(Cn4cncn4)C3)cnc2c1 (stereo not given)	3.637
COc1ccccc1OCc1cc(C(=O)N2CC(O)C2)n[nH]1	-12.52
Cn1ccnc1CN1CCN(Cc2noc(-c3ccccc3)n2)CC1	-3.916
CCOCCn1nc(C)cc1C(=O)N1C[C@@H](C)[C@](O)(C2CC2)C1	-17.93
COC(=O)c1ccoc1CN(C1CC1)C1CCS(=O)(=O)C1 (stereo not given)	104.7
CN(C)C1CCCN(C(=O)c2cccc(-c3ncc[nH]3)c2)CC1 (stereo not given)	2.392
COc1ccc2c(C)c(C(=O)NC3CCN(S(C)(=O)=O)CC3)oc2c1	1.038
c1csc(-c2nc(CN3CCN(c4cnccn4)CC3)co2)c1	-1.577
Cc1nc(CN2CCC3(CCCN(Cc4ccncc4)C3)C2=O)cs1.O=C(O)C(F)(F)F.O=C(O)C(F)(F)F.O=C(O)C(F)(F)F (stereo not given)	97.27
CCOc1cccc(CNC(=O)NCC(O)c2cccc(F)c2)c1 (stereo not given)	5.413

SMILES	Percent Effect [%]
O=c1[nH][nH]cc1-c1ccnc(NCCCN2CCOCC2)n1	116.9
CCC(Nc1ncccn1)c1ccc(OC)cc1 (stereo not given)	2.346
CC(C)(C)OC(=O)NC(C)(C)c1noc(CSc2ccccn2)n1	18.32
Cc1nn(C)c(C)c1C(C)NC(=O)c1cc(CN2CCC(O)CC2)on1 (stereo not given)	-4.084
O=C(O)C(F)(F)F.O=C(c1c[nH]cn1)N1CCC(F)(F)C2(CCN(c3ncccn3)C2)C1 (stereo not given)	7.042
N#Cc1ccc(CN2CCC(CN3CCOCC3)C2)cc1 (stereo not given)	106.9
O=C(c1cc(C2CC2)no1)N1C[C@H]2CC[C@@H]1CN(Cc1ccccn1)C2	-3.322
CC(C)NC(=O)COc1nc(C(C)C)no1	-19.75
CCCn1[nH]cc/c1=N\C(=O)CN1CCc2c(nc(C(C)C)n2C)C1	-3.864
O=C(NCCO)c1coc(Cn2cnc3ccccc32)n1	-7.13
CN1CC(=O)N(c2ccccc2)CC12CCN(C(=O)c1ccnnc1)C2.O=C(O)C(F)(F)F (stereo not given)	94.6
CCc1n[nH]c(C2CN(C(=O)c3ccc4c(c3)CCC4)CCO2)n1 (stereo not given)	79.95
COC(=O)NCC(=O)NCC(C)(C)c1cccc(Br)c1	-15.07
CS(=O)(=O)N1Cc2ccccc2CC2(CCN(Cc3ccncc3)C2)C1 (stereo not given)	115
CC1(Cc2ccc(Cl)cc2)Cc2cc(CCC(=O)O)ccc2O1 (stereo not given)	128.5
C[C@@H]1CN(S(=O)(=O)N2CCCC2)C[C@@]1(O)C1CC1	-6.629
Cc1nnc2n1CCN(Cc1csc(-c3ncccn3)n1)C2	110.5
CCc1cc(C(=O)N2CCCn3nc(CCC(=O)O)cc3C2)cs1	-7.139
CS(=O)(=O)Cc1ccc(Cl)cc1NCc1cccc(F)c1F	-9.935
O=C(Cc1ccc2c(c1)CCC2)NCCNc1ncccn1	11.75
Cc1nnc(CN2CCN(C(C)c3nc(C4CC4)no3)CC2)o1 (stereo not given)	96.71
CCN(Cc1nccn1C)C(=O)c1ccc(NCc2cnn(C)c2)nc1	-21.14
Cc1nnc(NC(=O)NCc2ccc(N3CCC(C)CC3)nc2)s1	109.6
NC(=O)c1nc2c(s1)CCN(C(=O)Nc1cccc(Cl)c1)CC2	103.6
CCc1ccc(CN2CCC(CNC(=O)c3ccc(C)nc3)C2)nc1 (stereo not given)	20.32

SMILES	Percent Effect [%]
O=C(NCC1CCOC1)c1ccc(-c2ccccc2)[nH]c1=O (stereo not given)	96.09
Cc1ccc(C(=O)N2CC3(CCNCC3)c3cc(Cl)ccc32)cn1.O=C(O)C(F)(F)F.O=C(O)C(F)(F)F	107.7
CC(C1CC1)N(C(=O)CNc1ccc(C#N)cc1)C1CC1 (stereo not given)	-11.75
COCCN(C)C(=O)c1ccccc1-n1cccn1	3.962
CC1(C)[C@H]2CC=C(CN3CCCn4nc(C(=O)O)cc4C3)[C@@H]1C2	-7.582
Cn1ccnc1C(=O)N1CCC2(CCCN2CC2CC2)CC1.O=C(O)C(F)(F)F	5.734
COCC(=O)N1CCc2[nH]c(=O)ccc2C1	-6.404
CN(Cc1ccc(C(=O)NCC2COCCO2)c(=O)[nH]1)CC(C)(C)C (stereo not given)	-4.558
COc1ccc(C(=O)N(Cc2cnn(C)c2)C(C)C)cc1Br	9.999
O=C(NCCNC1CCN(c2nccs2)CC1)c1cccs1	-5.805
O=C(CCn1cccn1)NCCOc1ncc(Cl)cc1Cl	81.6
Cc1nc(C2CCCNC2)cc(N2CCc3nc(N)sc3C2)n1 (stereo not given)	-10.94
CNc1cc(C)nc(C2COCCN2Cc2csc(C)n2)n1 (stereo not given)	118.8
CC(=O)NC1CCN(c2nc(C)nc3c2c(C)nn3C)C1 (stereo not given)	-5.882
N#Cc1cn(CCN2CCc3ccccc3C2)c(=O)[nH]c1=O	-7.012
Cc1nc(C2(NCc3ccc(C#N)cc3F)CCCC2)no1	14.6
CC(C)C1C(=O)NCCN1C(=O)CCCc1nc(C(C)(C)C)no1 (stereo not given)	-23.49
Cc1cnc(NC(=O)N2CCOCC2)s1	-16.98
Cc1nc(O)cc(CCNc2nc(N(C)C)nc(C)c2C)n1	19.28
CC(C)c1cc(N2CCC(NS(C)(=O)=O)C2)nc(C(C)C)n1 (stereo not given)	107.7
COc1ccc(C2(c3nc(-c4cccnc4)no3)CCOCC2)cc1	-4.756
Cc1c(CN2CCCCC2)c(O)n(CCCO)c(=O)c1C#N	106.4
O=S1(=O)NC2(CCCN(Cc3ccc(F)cc3)C2)COc2ccccc21 (stereo not given)	98.49
O=C(NCCCNC(=O)C1CCC1)NCCn1cccc1	-4.539
Nc1nccnc1C(=O)N1CC(OCc2cccc3ccccc23)C1	-5.576

SMILES	Percent Effect [%]
O=C(O)C(F)(F)F.O=S(=O)(NC1CCC12CCN(CC1CCOCC1)CC2)c1ccccc1 (stereo not given)	-4.51
Cc1ccccc1SC1CCN(C(=O)C2CNCC(=O)N2)CC1 (stereo not given)	-16.36
COC(=O)CCN1CCCC1c1cccc2c1OCCO2 (stereo not given)	6.335
CN(C)CCN1C[C@@H]2CN(c3ccccc3)C[C@@H]2C1=O.O=C(O)C(F)(F)F	89.24
CC(C)OCc1cccc(NC(=O)N2CCCC(CCC(N)=O)C2)c1 (stereo not given)	-9.131
O=c1cc(CN2CCC(CCc3ccc(O)cc3)CC2)[nH]c(=O)[nH]1	-18.62
Cc1cccc(N2CC3(CCN(Cc4nccn4C)C3)CC2=O)c1.O=C(O)C(F)(F)F (stereo not given)	3.528
CC(C)CC(C#N)NC(=O)COC1CCCCC1 (stereo not given)	-4.996
COc1c(C2CCCN2C(=O)c2ccnc(C)n2)c(C)nn1C (stereo not given)	135.1
CCC[C@@H]1CN(S(=O)(=O)c2ccc3[nH]c(=O)[nH]c3c2)C[C@H]1NC(C)=O	-12.43
O=C(CC1CCCC1)NCCNCc1cccc2c1OCCO2	-15.98
Cc1cc(C(=O)NCc2csc(N(C)C)n2)c2ccc(C)c(C)c2n1	2.506
COCc1cc(CNC(=O)c2c(O)cccc2O)n[nH]1	12.71
CSc1ccc(C(=O)C2CCCN(C(=O)Cn3cnnn3)C2)cc1 (stereo not given)	-23.42
CC(C)C1CN(C(=O)c2cc(C3CC3)n[nH]2)CCC(=O)N1CC1CC1 (stereo not given)	29.09
COc1ccc(Oc2ncccc2F)cc1CN1CCCC1	-25.38
CCCS(=O)(=O)NC(=O)c1sc(C2CCCC2)nc1C	-2.065
COC(=O)C(C)NCc1ccc2[nH]c(C)c(C)c2c1 (stereo not given)	-1.475
CCC(CN1CCCC1)NC(=O)C1(c2ccc(F)cc2)CC1 (stereo not given)	125.8
CN(C)CCN1CCC2(CC1)CN(Cc1cccnc1)C(=O)CO2.O=C(O)C(F)(F)F.O=C(O)C(F)(F)F.O=C(O)C(F)(F)F	106.6
CCc1ccc(CNC(=O)Nc2cc(C)on2)s1	-14.37
COc1cccc(OCC2CCCN(c3cc(C(N)=O)ccn3)C2)c1 (stereo not given)	12.14
CCCSc1ncc(CN2CCN(C)C(=O)C2C)cn1 (stereo not given)	3.746
COc1cccc2c1OCC(C(=O)NCCc1nnc(C)s1)C2 (stereo not given)	6.125
CCCN(C(=O)c1ccccn1)c1nc2c(s1)CCc1c-2cnn1C	-6.785
